# Rows were chosen to be rich in hits. Some 3.3% of all compounds tested hit in one or more screens of this group.
# AmpC no deterg – qHTS Inhibitors of AmpC Beta-Lactamase (assay without detergent); P00811; AmpC nitrocefin hydrolysis, absorbance 480 nm, 0.0001% Triton; Potency, µM (series often up to 57.1 µM), for the others: top-dose activity change, negative = inhibition, hits mostly inhibitors; 0.52% of 330,000 active;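 also: plate controls were no compound for no effect and no enzyme for full effect; nearly all actives have a fitted effect of over 20% in size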
# Target sequence (P00811 whole entry, looked up): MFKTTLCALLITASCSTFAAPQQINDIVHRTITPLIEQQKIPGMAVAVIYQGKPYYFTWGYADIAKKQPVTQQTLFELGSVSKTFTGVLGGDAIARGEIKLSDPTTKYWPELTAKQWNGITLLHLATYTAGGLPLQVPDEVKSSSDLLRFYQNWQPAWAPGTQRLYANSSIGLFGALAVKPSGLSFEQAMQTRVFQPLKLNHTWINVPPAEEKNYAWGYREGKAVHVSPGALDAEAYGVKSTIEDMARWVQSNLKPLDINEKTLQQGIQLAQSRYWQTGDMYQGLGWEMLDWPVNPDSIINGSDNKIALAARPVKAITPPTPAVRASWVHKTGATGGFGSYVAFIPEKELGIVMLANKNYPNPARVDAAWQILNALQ
#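 20 mM phosphate pH 7.0 + 0.01% (detergent screen) or 0.0001% Triton X-100; 5.3 nM AmpC reagent; cpd preinc 15 min RT; nitrocefin (800 uM stock) to start; A480 q20 s × 4 min; Activity was normalised to no-enzyme and no-compound control wells.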
# Sm TGR inh – qHTS Assay for the Inhibitors of Schistosoma Mansoni Peroxiredoxins. 3% of 360,000 active. Potency, µM (highest dose often 114 µM), for the others: at the highest dose activity change, negative = inhibition, hits mostly inhibitors. purified TGR, DTNB reduction, TNB absorbance 405 nm; also: nearly all actives have a fitted effect of over 60% in size
#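 TGR 20 nM + NADPH 100 uM (dispensed conc.), cpd preinc 15 min RT; start with NADPH (500 uM addition) then DTNB (15 mM addition). Kinetic TNB absorbance, 405 nm filter. Four-parameter Hill fit across titration.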
# AmpC inh detg – qHTS Inhibitors of AmpC Beta-Lactamase (assay with detergent) | Potency, µM (highest dose often 114 µM), inactives show at the highest dose activity change, negative = inhibition, hits mostly inhibitors | 0.041% of 370,000 active | P00811 | AmpC hydrolysis of nitrocefin, absorbance 480 nm, 0.01% Triton;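 also: 0% = no-compound wells and -100% = no-enzyme wells; nearly all actives have a fitted effect of over 25% in size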
#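 AmpC (5.3 nM in the dispensed reagent) in 20 mM phosphate pH 7.0 with 0.01% (detergent screen) or 0.0001% Triton X-100 was preincubated with compounds for 15 min at room temperature. Nitrocefin was then added from an 800 uM solution, and hydrolysis was followed at 480 nm.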
# Starred values were filed as active, the others as inactive; ? = inconclusive; . = no result given; ! = not active in a repeat; [ ] = dose if it differs, or a comment. Calls follow the shape of the dose curve; as a rule, active = well fitted curve in the direction sought with a large enough effect; inconclusive = small, poorly fitted or top-dose-only effect, or another doubt; inactive = no such curve, though single readings can be large; an effect the other way counts as inactive or inconclusive. Unless noted, % is scaled to controls: 0 for no effect and ±100 for the full control effect; potency is read from the fitted curve at half-maximal effect.
SMILES,AmpC no deterg,Sm TGR inh,AmpC inh detg
C[C@H](O)Cc1cc2ccccc2c(=O)o1,-3%,.,.
Cc1ccc(/C=N/NS(=O)(=O)c2ccc([N+](=O)[O-])cc2)o1,-17%,-32%,1%
CCC(C(=O)OC)n1cnc2c(cnn2-c2ccc(F)cc2)c1=O (stereo not given),.,-1%,16%
CC(C)OCCCNC1=C(Cl)C(=O)c2ccccc2C1=O,-1%,21%,-1%
O=C(CCCCl)Nc1c2c(nn1-c1ccccc1)CSC2,-25%,-1%,-1%
COc1ccc2c(c1)c1c(c(=O)n(-c3ccccc3)c(=O)n1CC(=O)NCCC1=CCCCC1)n2C,.,1%,1%
Cc1cc(NC(=O)CCl)no1,-36%,8.9µM*,-5%
O=C1NC(=O)C(=Cc2ccc(Sc3ccccc3)o2)C(=O)N1,-24%,50µM*,-2%
CCOc1ccc(NS(=O)(=O)c2c(C(=O)N3CCCCCC3)c(C)n(C)c2C)cc1,80%,-3%,2%
Cn1nccc1C(=O)Nc1ccc2c(c1)OCO2,-15%,-14%,-12%
CCOc1ccc(C2C(C#N)=C(N)SC(N)=C2C#N)cc1OCC,-50%,34%,-2%
CC(C)OP(=O)(OC(C)C)C1(NS(=O)(=O)c2ccc(Cl)cc2)C=C(Cl)C(=O)C(Cl)=C1,-37%,0.79µM*,0%
CC(C)N(Cc1ccccc1)C(=O)CN1C(=O)COc2ccc(S(=O)(=O)NC3CCCC3)cc21,36%,-1%,-5%
CCN1/C(=C/C=C/c2oc3ccc(-c4ccccc4)cc3[n+]2CC)Oc2ccc(-c3ccccc3)cc21,123%,40µM*,-7%
Cc1cc(C)nc(Nc2ccc(O)cc2)n1,-12%,-6%,-1%
Cc1ccc(/C=C2\CCCC3=C2NC(=S)NC3c2ccc(C)cc2)cc1 (stereo not given),-53%,?,-5%
O=C(CC1SC(=O)N(c2ccccc2)C1=O)Nc1ccc(Br)cc1 (stereo not given),8.9µM*,3.2µM*,-6%
Cc1ccc(S(=O)(=O)C(CNC(=O)Cc2ccc(Cl)cc2)c2cccs2)cc1 (stereo not given),.,-29%,-3%
COC(=O)c1sc2nc(CN3CCN(c4ccc(OC)cc4)CC3)[nH]c(=O)c2c1C,-8%,-7%,?
Cc1ccc(CN2CCN(/N=C/c3ccc(C(=O)O)cc3)CC2)cc1,1%,1%,?
Cc1ccc(NCC(=O)c2ccc(C)cc2)cc1,-13%,0%,2%
COC(=O)c1ccc(NCCC(=O)O)cc1,-37%,-3%,3%
O=C(Cc1ccccc1Cl)N/N=C/c1cccnc1,-24%,0%,1%
CCOCCCNC(=O)/C(C#N)=C/c1ccc(C)o1,1%,40µM*,-3%
CC(=O)c1c(C)[nH]c(C(=O)NCC2CCCCC2)c1C,-36%,5%,-10%
SMILES,AmpC no deterg,Sm TGR inh,AmpC inh detg
Cc1cc(=O)[nH]c(SCC(=O)Nc2ccc(Br)cn2)n1,1.3µM*,-3%,4%
COc1ncccc1-c1nnn(-c2ccc(Cl)nc2)n1,-7%,25µM*,8%
Cc1ccc([N+](=O)[O-])cc1,-12%,10%,3%
COc1ccc(-n2c(=O)c3ccccc3n(CC(=O)NCCc3ccccc3)c2=O)c(OC)c1,.,-8%,-4%
O=C(N/N=C/c1ccc([N+](=O)[O-])s1)c1ccccc1,-43%,-13%,-3%
CO/N=C(/CS(=O)(=O)c1ccc(C)cc1)c1ccc(OC)cc1,-31%,40µM*,-15%
COC(=O)CSc1nnc([C@H](Cc2ccccc2)NC(=O)OC(C)(C)C)o1,22%,0%,-14%
O=C(Cn1cnnn1)NC1CCCN(Cc2ccccc2F)C1 (stereo not given),-7%,5%,?
CCC(NC(=O)c1cc(COc2ccc(C)nc2)on1)c1ccc(C)cc1 (stereo not given),65%,0%,3%
CCN(c1ccccc1)S(=O)(=O)c1ccc(OC)c(NC(=O)c2cc(Cl)ccn2)c1,-15%,45µM*,?
CC1=C(C(=O)O)N2C(=O)C(NC(=O)c3ccc(F)cc3)C2SC1 (stereo not given),-29%,?,7%
CCNC(=S)Nc1ccc(Cl)cc1Cl,-18%,45µM*,-18%
Cc1c(NC(=O)c2cccs2)c(=O)n(-c2ccccc2)n1C,-1%,0%,4%

# Source: PubChem (National Center for Advancing Translational Sciences (NCATS))
